Source: PubChem BioAssay (NCATS)
Results filed as inconclusive are left out. Where a call stands in place of a potency, no number is given. The source made the active and inactive calls. Calls come from the whole dose curve; as a rule, active = well fitted curve in the direction sought with a large enough effect; inconclusive = small, poorly fitted or top-dose-only effect, or another doubt; inactive = no such curve, though single readings can be large; an effect the other way counts as inactive or inconclusive.

Assays:
[1] = test system: Zika virus NS2B-NS3 protease; test: Primary screen GU AMC qHTS for Zika virus inhibitors (AID 1347154); note: nearly all actives have a fitted effect of over 70% in size
Method in brief: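 Unlinked Zika NS2B hydrophilic domain–NS3 protease complex at 25 nM in 10 mM Tris-HCl pH 8.0, 0.01% Tween 20, with an AMC peptide substrate. Fluorescence change (340/450 nm) over 15 min at room temperature, normalized to controls, fitted to 4-parameter Hill.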

[2] = test system: Zika virus NS2B-NS3 protease (linked construct); test: Primary screen NINDS Rhodamine qHTS for Zika virus inhibitors (AID 1347160); conditions: outcome: dose series up to 57.1 µM; note: nearly all actives have a fitted effect of over 55% in size
Method in brief: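 Rhodamine110-peptide cleavage (1.5 µM substrate) by 25 nM linked NS2B-NS3 enzyme at pH 8.0 (Tris, Tween 20), after 15 min RT preincubation with compounds; 15-min fluorescence change normalized to controls and Hill-fitted.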

Question: With `C#C[C@]1(OC(C)=O)CC[C@H]2[C@@H]3CCC4=C[C@@H](OC(C)=O)CC[C@@H]4[C@H]3CC[C@@]21C` as the compound, how does the Potency [1] read?
Answer: The Potency was “inactive”.

Question: What about the outcome [2] of the same compound?
Answer: The outcome was “inactive”.

Question: How did the Potency [1] turn out when `COc1ccc(CN2CCN(C(c3ccc(F)cc3)c3ccc(F)cc3)CC2)c(OC)c1OC` was run?
Answer: The Potency was “inactive”.

Question: What about the outcome [2] of the same compound?
Answer: The outcome was “inactive”.

Question: How did the Potency [1] turn out when `CC(C)n1nc(-c2cc3cc(O)ccc3[nH]2)c2c(N)ncnc21` was run?
Answer: Its Potency is “inactive”.

Question: What about the outcome [2] of the same compound?
Answer: Its outcome is “inactive”.

Question: With `NC(=NCCCCCCN=C(N)/N=C(\N)Nc1ccc(Cl)cc1)/N=C(\N)Nc1ccc(Cl)cc1` as the compound, how does the outcome [2] read?
Answer: The outcome was “inactive”.

Question: For `COc1cc(-c2ccc(=O)[nH]n2)ccc1OC(F)F`, which Potency [1] is on record?
Answer: The Potency was “inactive”.

Question: How did the Potency [1] turn out when `CC1=C(C(=O)O)N2C(=O)[C@@H](NC(=O)[C@H](N)c3ccc(O)cc3)[C@H]2SC1` was run?
Answer: Its Potency is “inactive”.

Question: Which results are given for `COC(=O)CCc1ccc(OCC(O)CNC(C)C)cc1` (centres undefined)?
Answer: Potency [1]: inactive; outcome [2]: inactive

Question: Which Potency [1] does the source give for `CC(=O)OCC(=O)[C@@]1(O)[C@H](C)C[C@H]2[C@@H]3CCC4=CC(=O)C=C[C@]4(C)[C@@]3(F)[C@@H](O)C[C@@]21C` here?
Answer: Its Potency is “inactive”.

Question: And the outcome [2]?
Answer: The outcome was “inactive”.

Question: With `CCCCOc1ccc(OCCCN2CCOCC2)cc1` as the compound, how does the Potency [1] read?
Answer: The Potency was “inactive”.

Question: `CN(C)CCCOc1nn(Cc2ccccc2)c2ccccc12` was tested. Which Potency [1] did it give?
Answer: The Potency was “inactive”.

Question: What about the outcome [2] of the same compound?
Answer: The outcome was “inactive”.

Question: Which results are given for `CC(C)(C)NC(=O)[C@@H]1CN(Cc2cccnc2)CCN1C[C@@H](O)C[C@@H](Cc1ccccc1)C(=O)N[C@H]1c2ccccc2C[C@H]1O`?
Answer: Potency [1]: inactive; outcome [2]: inactive

Question: With `CN1CCN(C(c2ccccc2)c2ccccc2)CC1` as the compound, how does the Potency [1] read?
Answer: The Potency was “inactive”.

Question: And the outcome [2]?
Answer: Its outcome is “inactive”.

Question: With `Cc1cc(=O)n(-c2ccccc2)n1C` as the compound, how does the Potency [1] read?
Answer: The Potency was “inactive”.

Question: With `O=C(OCCOCCO)c1ccccc1Nc1cccc(C(F)(F)F)c1` as the compound, how does the Potency [1] read?
Answer: Its Potency is “inactive”.

Question: And the outcome [2]?
Answer: The outcome was “inactive”.

Question: Which Potency [1] does the source give for `CN(C)CC/C=C1\c2ccccc2Sc2ccc(Cl)cc21` here?
Answer: Its Potency is “inactive”.
